Paper PMC4336329 (PLoS ONE, 2015)
Out of some 310,000 compounds screened, about 2,200 (0.71%) showed an effect of 50% or more. Effects have a minus sign here. This is one part of a sample in which strong results are shown more often than they occur.

Molecular target: human ether-à-go-go-related gene (hERG) potassium channel (human, UniProt Q12809)
Assay: primary screen, population patch clamp on CHO cells stably expressing hERG; higher = less effect of the substance

human ether-à-go-go-related gene (hERG) potassium channel, sequence (Q12809 whole entry, looked up): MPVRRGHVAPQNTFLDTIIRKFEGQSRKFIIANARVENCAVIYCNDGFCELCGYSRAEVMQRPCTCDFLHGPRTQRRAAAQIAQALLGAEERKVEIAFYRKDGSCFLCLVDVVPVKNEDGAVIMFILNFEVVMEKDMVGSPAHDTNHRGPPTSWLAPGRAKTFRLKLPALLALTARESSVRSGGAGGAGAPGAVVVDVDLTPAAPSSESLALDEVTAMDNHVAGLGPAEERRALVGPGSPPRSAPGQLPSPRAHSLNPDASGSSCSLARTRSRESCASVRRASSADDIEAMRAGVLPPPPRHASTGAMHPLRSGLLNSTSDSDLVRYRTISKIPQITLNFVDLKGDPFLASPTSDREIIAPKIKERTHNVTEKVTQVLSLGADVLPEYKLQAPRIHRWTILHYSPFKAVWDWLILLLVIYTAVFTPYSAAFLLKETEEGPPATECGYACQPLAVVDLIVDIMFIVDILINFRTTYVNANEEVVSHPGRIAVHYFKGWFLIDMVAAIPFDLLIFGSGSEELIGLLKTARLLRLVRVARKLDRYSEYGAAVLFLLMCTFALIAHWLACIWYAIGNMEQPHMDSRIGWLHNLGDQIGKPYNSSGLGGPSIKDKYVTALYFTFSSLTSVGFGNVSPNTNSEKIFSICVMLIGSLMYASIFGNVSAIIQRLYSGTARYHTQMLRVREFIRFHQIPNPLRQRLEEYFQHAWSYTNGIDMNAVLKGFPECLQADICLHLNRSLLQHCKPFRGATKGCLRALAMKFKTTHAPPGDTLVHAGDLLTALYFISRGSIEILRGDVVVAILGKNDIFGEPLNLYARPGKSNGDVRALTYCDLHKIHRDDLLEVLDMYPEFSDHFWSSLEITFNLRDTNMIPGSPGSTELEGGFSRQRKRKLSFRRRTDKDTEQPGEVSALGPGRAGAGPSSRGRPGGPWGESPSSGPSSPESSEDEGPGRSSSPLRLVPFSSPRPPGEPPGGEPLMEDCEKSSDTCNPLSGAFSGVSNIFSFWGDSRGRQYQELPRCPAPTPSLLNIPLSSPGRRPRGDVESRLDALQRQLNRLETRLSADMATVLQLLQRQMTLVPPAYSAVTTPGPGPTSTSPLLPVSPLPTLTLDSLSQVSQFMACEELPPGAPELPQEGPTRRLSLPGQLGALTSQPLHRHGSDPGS

In order of falling “hERG current change (%, negative = inhibition) at 1uM” value:
1. Cc1ccc(Cc2cc(C)n[nH]c2=O)cc1  27.1%
2. Cn1cnnc1SCC(=O)NCc1cccc(C(F)(F)F)c1  24.1%
3. COc1cc(C2NC(=O)C(C#N)=C(Nc3cccc(C)c3)S2)ccc1O (stereo not shown)  18.5%
4. COc1ccc(CCNC(=O)Cc2cccs2)cc1  16.8%
5. CC(C)(C)C(=O)Nc1ccc2oc(-c3cc(F)c(F)cc3Cl)nc2c1  15.8%
6. CC(C)(C)N(CC#CCC(O)(c1ccccc1)C1CCCC1)CCO (stereo not shown)  15.6%
7. O=C(O)c1ccc2c(=O)[nH]c(CN3CCOCC3)nc2c1  15.6%
8. O=C(NCCCN1CCCC1)Nc1ccccc1[N+](=O)[O-]  14.8%
9. COc1ccccc1Nc1nc(N)nc(CN2CCOCC2)n1  14.7%
10. COc1ccc(C(CNC(=O)CN2C(=O)NC3(CCCC3)C2=O)N(C)C)cc1 (stereo not shown)  13.2%
11. Cc1cc(N(C)C)c(C#N)c(=O)[nH]1  12.4%
12. CCCCC(=O)NNC(=S)NC(=O)C(c1ccccc1)c1ccccc1  12.3%
13. COC(=O)[C@H](CCSC)NC(=O)Nc1cc(C)ccc1C  11.7%
14. CC1NC(=O)N(C)C2NC(=O)N(C)C(c3ccccc3)C12 (stereo not shown)  11.1%
15. CC(=O)Nc1ccc(N/C=C(\C#N)S(=O)(=O)c2ccc(Cl)cc2)cc1  11.1%
16. COc1cc2c(cc1OC)[C@H](Cc1ccc(O)cc1)NCC2  10.8%
17. COc1cccc(N2CCN(Cc3nc(N)nc(Nc4ccccc4OC)n3)CC2)c1  10.2%
18. CC(OC(=O)C1CCCCC1)C(=O)Nc1ccc(S(N)(=O)=O)cc1 (stereo not shown)  9.37%
19. Cc1ccc(S(=O)(=O)c2cc3c(=O)n4ccccc4nc3n(CC3CCCO3)c2=N)cc1C (stereo not shown)  9.33%
20. O=C(c1cc([N+](=O)[O-])ccc1N1CCCCC1)N1CCc2ccccc21  8.63%
21. O=C(O)C(=O)O.c1ccc(COc2ccc(OCCCNC3CCCC3)cc2)cc1  8.41%
22. COc1ccc(CCNC(=O)Cn2c([N+](=O)[O-])cnc2C)cc1OC  8.24%
23. COc1ccc2nc(N=NC3=C(O)CC(C)(C)CC3=O)sc2c1  7.73%
24. CC1CC(C)CN(C(=S)SCc2nc(N)nc(Nc3ccccc3)n2)C1 (stereo not shown)  7.72%
25. O=C(c1cc2c([nH]c1=O)CCCC2)N1CCc2c([nH]c3ccccc23)C1c1ccccc1F (stereo not shown)  7.44%
26. CCCOc1ccc(C2c3c(oc4cc(C)c(C)cc4c3=O)C(=O)N2CCCN2CCOCC2)cc1 (stereo not shown)  7.1%
27. CNc1nc(CC(C)=O)ns1  6.99%
28. CCOC(=O)c1c(C)[nH]c(N=Nc2cccc(OC)c2)c1C  6.77%
29. CCC(C)(C)n1nnnc1C(c1cc2ccc(OC)cc2[nH]c1=O)N1CCc2ccccc21 (stereo not shown)  6.76%
30. O=C(N/C(=C/c1cccnc1)C(=O)N1CCCCCC1)c1ccccc1  6.71%
31. COc1ccccc1CNC(=O)C(NS(=O)(=O)c1ccc2c(c1)OCCO2)C(C)C (stereo not shown)  6.69%
32. COc1cc(S(=O)(=O)n2cnc(C)c2)ccc1Cl  6.58%
33. CC1=[N+]([O-])C2(N)CCc3nonc3C2(O)C1 (stereo not shown)  6.29%
34. COC(=O)Cc1ccc(NC(=S)N2CCN(C(=O)C3CCCO3)CC2)cc1 (stereo not shown)  5.7%
35. CCOC(=O)C1CCCCN1Cc1cc(Cl)ccc1O (stereo not shown)  4.99%
36. C=CCn1c(O)c(C(C)=NCCN2CCN(C(=S)NC)CC2)c(=O)[nH]c1=O  4.36%
37. O=C(CC1NCCc2ccccc21)Nc1ccccc1 (stereo not shown)  4.29%
38. COc1ccc(C(=O)C2CCCN(Cc3ccc4nonc4c3)C2)cc1F (stereo not shown)  3.27%
39. O=S(=O)(NCCc1ccncc1)c1cc(Br)ccc1F  2.96%
40. O=C(c1ccc(F)cc1)C1CCN(Cc2ccc(F)cc2)CC1  2.51%
41. COC(=O)c1cc2c(ccn2-c2ccc(F)cc2)n1Cc1ccc(OC)cc1  0.901%
42. CC(C)(C)Sc1ccc([N+](=O)[O-])cc1C(=O)Nc1ccncc1  0.86%
43. CCOC(=O)C1CCN(S(=O)(=O)c2ccc(Br)c(OCC)c2)CC1  0.854%
44. COc1cc2[nH]c(=O)n(CCC(=O)NCCCN3CCN(c4ccccc4F)CC3)c(=O)c2cc1OC  0.776%
45. CCc1cccc(NC(=O)C2CCCN(S(=O)(=O)c3ccc4[nH]c(=O)ccc4c3)C2)c1 (stereo not shown)  -0.861%
46. O=C(O)C(=O)O.c1ccc(Cc2ccc(OCCCNC3CCCC3)cc2)cc1  -3.05%
47. COc1ccccc1Nc1nc(N)nc(CN2CCN(c3ccccc3)CC2)n1  -3.16%
48. CCc1ccc(NC(=O)CN2CCC(C(=O)c3ccc(OC)cc3)CC2)cc1  -3.64%
49. COc1ccc(CNC(=O)C2CCN(C(=O)c3cccc(Cl)c3)CC2)cc1  -3.93%
50. COc1ccccc1Nc1nc(N)nc(CN2CCCCC2)n1  -4.26%
51. CN(C)c1ccc(/C=N/NC(=O)C(O)(c2ccccc2)c2ccccc2)o1  -5.86%
52. COc1ccc(C(=O)C2CCN(C(=S)Nc3ccc(F)cc3)CC2)cc1  -6.05%
53. COc1ccc(CN2CCCC(C(=O)c3cccc(Cl)c3)C2)cc1 (stereo not shown)  -7.39%
54. CCOc1ccc(N2CC(C(=O)N3CCc4ccccc43)CC2=O)cc1 (stereo not shown)  -8.82%
55. COc1ccccc1Nc1nc(N)nc(CN2CCN(c3ccccc3F)CC2)n1  -9.68%
56. Nc1nc(CN2CCc3ccccc3C2)nc(Nc2ccccc2)n1  -10.8%
57. COc1ccc(CC(=O)Nc2ccc(-c3noc(-c4ccccc4OC)n3)cc2)cc1  -11.7%
58. COc1ccc(N2CCN(Cc3nc(N)nc(Nc4ccccc4OC)n3)CC2)cc1  -14.5%
59. CCN1CCN(Cc2nc(N)nc(Nc3ccc(C)c(C)c3)n2)CC1  -14.8%
60. COc1ccc(CNC(=O)CN2CCC(C(=O)c3ccc(OC)cc3)CC2)cc1  -15.3%
61. N=c1c(S(=O)(=O)c2ccccc2)cc2c(=O)n3ccccc3nc2n1CC1CCCO1 (stereo not shown)  -17%
62. Cc1ccc(N2CC(C(=O)N3CCc4ccccc4C3)CC2=O)cc1 (stereo not shown)  -17.7%
63. COc1ccc(C(=O)C2CCCN(Cc3cnc(N4CCOCC4)s3)C2)cc1F (stereo not shown)  -17.9%
64. O=C(CCn1c(=O)[nH]c2ccccc2c1=O)NCCCN1CCN(c2cccc(Cl)c2)CC1  -30%
65. Cc1ccc(Nc2nc(N)nc(CN3CCc4ccccc4C3)n2)cc1  -31.5%
66. COc1ccccc1Nc1nc(N)nc(CN2CCCCCC2)n1  -32.2%
67. COc1ccc(C(=O)C2CCCN(Cc3cccn3-c3cccnc3)C2)cc1OC (stereo not shown)  -34.9%
68. COc1ccccc1Nc1nc(N)nc(CN2CCC(C)CC2)n1  -37.3%
69. COc1ccc(C(=O)C2CCCN(Cc3ccsc3)C2)cc1OC (stereo not shown)  -38.5%
70. O=C(NCCCN1CCN(c2ccccc2F)CC1)Nc1ccc(F)cc1  -47.6%
71. O=C(NCCCN1CCN(c2ccccc2F)CC1)Nc1ccccc1[N+](=O)[O-]  -51.1%
72. CC1CC(C)CN(Cc2nc(N)nc(Nc3ccccc3)n2)C1 (stereo not shown)  -52.3%
73. O=C(O)C(=O)O.c1ccc(-c2ccc(OCCCNC3CCCC3)cc2)cc1  -54.9%
74. CC1CC(C)CN(Cc2nc(N)nc(Nc3ccc4ccccc4c3)n2)C1 (stereo not shown)  -61.1%
75. COc1ccc(CN2CCC(C(=O)c3cccc(Cl)c3)CC2)cc1  -66.8%
76. CCOc1ccc(N2CC(C(=O)N3CCc4ccccc4C3)CC2=O)cc1 (stereo not shown)  -67.1%
77. COc1ccccc1Nc1nc(N)nc(CN2CC(C)CC(C)C2)n1 (stereo not shown)  -70.8%
78. CC(NC(=O)c1cc2c(=O)n3ccccc3nc2n(CC2CCCO2)c1=N)c1ccccc1 (stereo not shown)  -72.3%
79. COc1ccccc1Nc1nc(N)nc(CN2CCN(Cc3ccccc3)CC2)n1  -76.6%
80. N=c1c(C(=O)NC2CCCCC2)cc2c(=O)n3ccccc3nc2n1CC1CCCO1 (stereo not shown)  -79.2%
81. COc1ccccc1Nc1nc(N)nc(CN2CCN(Cc3ccc4c(c3)OCO4)CC2)n1  -79.8%
82. COc1ccc(CN2CCC(C(=O)c3ccc(Cl)cc3)CC2)cc1  -80.9%
83. COc1ccc(CN2CCC(C(=O)c3ccc(F)cc3)CC2)cc1  -81%
84. O=C(CCCCCn1c(=O)[nH]c2ccccc2c1=O)NCCCN1CCN(c2ccccc2F)CC1  -84.6%
85. COc1ccc(C(=O)C2CCCN(Cc3cccn3-c3nccs3)C2)cc1OC (stereo not shown)  -90.2%
86. COc1ccc(C(=O)C2CCCN(Cc3cccn3-c3nccs3)C2)cc1F (stereo not shown)  -91.4%
87. N=c1c(C(=O)NC2CCCC2)cc2c(=O)n3ccccc3nc2n1CC1CCCO1 (stereo not shown)  -94.4%
88. COc1ccccc1Nc1nc(N)nc(CN2CCC(Cc3ccccc3)CC2)n1  -95.7%
